# Assay results from article PMC5540273 (PLoS ONE, 2017).
# Columns and labels:
# Conditions in all cases: concentration: 1 μM,replicates: in singlicate; n = 1
# PIK3C2G = system: PIK3C2G
# PIK3CA = system: PIK3CA
# PIK3CB = system: PIK3CB
# PIK3CD = system: PIK3CD
# PIK3CG = system: PIK3CG
# PIK4CB = system: T1, PIK4CB
# T1 construct: gene PI4KB
# PIKFYVE = system: PIKFYVE
# PIM1 = system: PIM1
# PIM2 = system: PIM2
# PIM3 = system: PIM3
# PIP5K1A = system: PIP5K1A
# PIP5K1C = system: PIP5K1C
# PIP5K2B = system: PIP5K2B
# PIP5K2C = system: T2, PIP5K2C
# T2 construct: gene PIP4K2C
# PKAC-alpha = system: T3, PKAC-alpha
# T3 construct: gene PRKACA
# PKAC-beta = system: T4, PKAC-beta
# T4 construct: gene PRKACB
# PKMYT1 = system: PKMYT1
# PKN1 = system: PKN1
# PKN2 = system: PKN2
# PLK1 = system: PLK1
# 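Note: KINOMEscan kinase panel screen.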
Structure (SMILES),%Inh (PIK3C2G) [%],%Inh (PIK3CA) [%],%Inh (PIK3CB) [%],%Inh (PIK3CD) [%],%Inh (PIK3CG) [%],%Inh (PIK4CB) [%],%Inh (PIKFYVE) [%],%Inh (PIM1) [%],%Inh (PIM2) [%],%Inh (PIM3) [%],%Inh (PIP5K1A) [%],%Inh (PIP5K1C) [%],%Inh (PIP5K2B) [%],%Inh (PIP5K2C) [%],%Inh (PKAC-alpha) [%],%Inh (PKAC-beta) [%],%Inh (PKMYT1) [%],%Inh (PKN1) [%],%Inh (PKN2) [%],%Inh (PLK1) [%]
CCOC(=O)N1CCC(n2cnc(-c3ccc(F)cc3)c2-c2ccnc(N)n2)CC1 [SB-219952],69,15,0,16,64,59,37,9,0,1,0,32,2,94.4,9,36,32,0,8,23
OCCn1cc(-c2cnc3nnn(Cc4ccc5ncccc5c4)c3n2)cn1,0,0,0,0,0,0,40,1,0,10,1,3,0,0,0,0,0,0,0,0
Cn1ccc2ncnc(Oc3ccc(NC(=O)Nc4cccc(C(F)(F)F)c4)c(F)c3)c21,0,0,0,0,0,0,13,19,0,8,0,17,0,0,0,34,2,0,16,0
O=C(Nc1ccc(Oc2ccc3nc(NC(=O)C4CC4)cn3n2)c(F)c1)c1cccn(-c2ccccc2)c1=O,0,0,0,0,0,0,4,5,8,0,1,22,22,76,0,56,0,0,48,0
Cc1nnc(-c2ccc3occ(-c4ccc(S(C)=O)cc4)c3n2)o1 (centres unmarked),0,0,8,0,0,0,0,0,3,4,9,10,0,43,0,0,64,0,0,0
NC(=O)Nc1sc(-c2ccc(F)cc2)cc1C(N)=O [GW789449],19,0,0,30,1,18,22,0,0,0,93.9,65,87,28,0,26,0,7,54,37
Cc1ccc2c(-c3ccnc(Nc4ccc(C(F)(F)F)cc4)n3)cnn2n1 [GW819776],0,2,0,0,48,33,23,10,0,0,15,0,0,82,14,20,0,0,0,25
COc1cccc(OC)c1C(=O)Nc1cccc(-c2nn3ccccc3c2-c2ccnc(Nc3cccc(F)c3)n2)c1 [GSK361065],24,0,0,1,0,0,42,10,0,13,0,0,0,0,23,0,5,0,13,0
Nc1nccc(-c2ccc3c(N)n[nH]c3c2)n1 [GSK1034945],0,5,0,3,2,0,0,9,0,7,0,29,48,10,12,0,8,0,9,0
CC(C)c1nc(-c2cccc(NS(=O)(=O)c3ccccc3)c2)c(-c2ccnc(Nc3ccc4c(c3)CN(C)CC4)n2)s1 [GSK1649598],0,10,11,25,4,33,56,28,0,18,0,0,20,65,0,0,0,43,0,0
c1ccc(Oc2ccc(Nc3ccnc4ccc(-c5ccccn5)cc34)cc2)cc1 [GW407034],0,0,27,0,0,0,0,9,0,0,6,23,25,28,0,8,11,28,0,0
COC(=O)c1cccc(NC(=O)NC2CCN(c3ccnc(Nc4cc(OC)c(OC)c(OC)c4)n3)C2)c1 (centres unmarked) [GSK1379767],0,0,9,35,21,47,28,17,0,0,22,64,10,90.7,0,0,6,7,0,8
CCCC(=O)Nc1n[nH]c2ncccc12 [SB-601436],0,0,0,0,7,12,0,0,0,0,24,0,39,0,0,10,0,0,9,0
Cc1ccc(CC(=O)N2CCc3cc(-c4cn(C)c5ncnc(N)c45)ccc32)cc1 [GSK2634758],4,0,0,36,0,0,1,0,0,0,33,57,32,17,0,0,4,0,16,7
O=C1NCCc2[nH]c(-c3ccncc3)cc21,0,7,45,0,12,20,38,28,23,37,2,12,4,0,34,32,4,77,80,
N#Cc1cccc(C(=O)NC2CCN(c3ccnc(Nc4ccc(F)cc4)n3)C2)c1 (centres unmarked) [GSK1379708],0,0,0,0,0,0,0,0,0,0,0,37,0,21,9,0,0,14,0,0
Cn1ccc2ncnc(Oc3ccc(NC(=O)Nc4cc(C(C)(C)C)on4)c(Cl)c3)c21,48,5,8,12,4,0,19,1,0,11,14,0,38,0,0,0,0,0,0,0
CCn1c(-c2nonc2N)nc2cncc(CNC3CCNCC3)c21.Cl [SB-747651],0,0,0,2,0,15,0,93.4,81,80,0,25,0,22,85,83,3,39,0,0
CS(=O)(=O)c1cccc(CNc2nc(Nc3ccc4c(c3)[C@@H]3C[C@@H]4CNC3=O)ncc2C(F)(F)F)c1,0,0,0,0,0,0,24,0,0,0,52,48,93.3,52,0,0,0,56,22,0
CC(C(=O)NC1CCN(c2ccnc(Nc3ccc(F)cc3)n2)C1)c1ccc(Cl)cc1 (centres unmarked) [GSK1379713],0,0,0,15,0,0,9,9,0,0,21,0,1,4,0,6,0,4,0,0
CSc1nccc(-c2c(-c3ccc(F)cc3)ncn2CCCN2CCOCC2)n1.Cl [SB-217146],0,17,0,0,0,5,14,35,0,9,0,0,0,0,14,19,0,0,0,33
